# From PubChem BioAssay (Tox21)
# Inconclusive results are not listed. A call without a number means that no potency is given here. The source made the active and inactive calls. Calls follow the shape of the dose curve; as a rule, active = well fitted cell-killing curve with a large enough effect in the repeat runs; inconclusive = weak or mixed curves, or effect the other way; inactive = no such curve, though single readings can be large or run the other way.
# Assay: qHTS assay to identify small molecule antagonists of the retinoid-related orphan receptor gamma (ROR-gamma) signaling pathway - cell viability counter screen (AID 1159520); also: nearly all actives have a fitted effect of over 50% in size
# Details: Tet-on RORgamma CHO cells viability, ATP luminescence, 16 h; series mostly up to 92.4 µM
# Description: U.S. Tox21 Program National Center for Advancing Translational Sciences [NCATS] NIH Chemical Genomics Center [NCGC] U.S. Environmental Protection Agency [EPA] National Institutes of Environmental Health Sciences [NIEHS] National Toxicology Program [NTP] U.S. Food and Drug Administration [FDA] Tox21 Assay Overview: Nuclear steroid hormone receptors are involved in many biological processes including inflammatory responses, cell proliferation, and apoptosis. Environmental factors or compounds disrupting these nuclear receptor pathways and gene expression may promote susceptibility to immunotoxicants and autoimmune diseases. One important group of these expression factors are the retinoid-related orphan receptors. To assess compounds that may interfere with the retinoid-related orphan receptor gamma (ROR-gamma) transcription factor, a cell-based luciferase assay was used. The CHO cell-based assay utilizes a TET-inducible ROR expression factor and ROR response element-LUC reporter gene. Reporter gene activity was induced using Doxycycline Hyclate and measured after 16 hr incubation. Tet-on ROR gamma CHO cells were used to screen against the Tox21 10K compound library for cytotoxicity by measuring the viability of the cells based on the quantitation of the ATP.
# Tox21 Assay Protocol Summary: Tet-on ROR gamma CHO cells were dispensed at 1,000 cells in 4 uL of culture medium per well into white wall/solid bottom 1536-well plates using a Multidrop Combi (Thermo Scientific, Waltham, MA) dispenser. Following incubation at 37 C and 5% CO2 for 4 hr, 23 nL of compounds dissolved in DMSO, positive controls or DMSO only were transferred by a Pintool station (Kalypsys, San Diego, CA) and after 2 hr incubation at 37 C, one ul of 1 uM (final concentration) of Doxycycline Hyclate was added to all the wells by using a Flying Reagent Dispenser (FRD) (Aurora Discovery, San Diego, CA). After 16 hr incubation at 37 C and 5% CO2, 5 uL of CellTiter-Glo reagent (Promega Corporation, Madison, WI) was added to each assay plate using FRD. After 30 min incubation at room temperature, luminescence was quantified on a ViewLux plate reader (Perkin Elmer, Waltham, MA).
row,Structure (SMILES),Potency
1,CC(=O)c1ccccc1,inactive
2,CC(O)COCC(C)O (stereo not given),inactive
3,CC(C)(C)[C@@H](O)[C@@H](Cc1ccc(Cl)cc1)n1cncn1,inactive
4,O=S(=O)(O)c1ccc2ccccc2c1,inactive
5,CC(=O)Nc1ccccc1,inactive
6,Nc1ccccc1[N+](=O)[O-],inactive
7,OCC(CO)(CBr)CBr,inactive
8,CC(C)CC(=O)CC(C)C,inactive
9,CCCCCCCCC/C=C/CC1CC(=O)OC1=O (stereo not given),inactive
10,O=C=NCCCCCCN=C=O,inactive
11,Cc1cc(C)c(C)cc1C,inactive
12,C=C(C)C(=O)OCCOCCOCCOC(=O)C(=C)C,inactive
13,CC(=O)CC(=O)Nc1ccccc1C,inactive
14,NNc1nncc2ccccc12,inactive
15,COc1ccc(Cl)cc1C(=O)NCCc1ccc(S(=O)(=O)NC(=O)NC2CCCCC2)cc1,inactive
16,CC1CCC(C(C)C)C(O)C1 (stereo not given),inactive
17,CN(C)CCOCCN(C)C,inactive
18,CCCC(C)=O,inactive
19,CCCCCCOCCO,inactive
20,COc1cc(Cc2cnc(N)nc2N)cc(OC)c1OC,inactive

row,Structure (SMILES),Potency
1,OC[C@H]1O[C@@](CO)(O[C@H]2O[C@H](CO)[C@@H](O)[C@H](O)[C@H]2O)[C@@H](O)[C@@H]1O,inactive
2,CCCCCCCCCCCCS,inactive
3,Nc1cc([N+](=O)[O-])ccc1O,inactive
4,COc1ccc(Nc2ccccc2)c(C)c1,inactive
5,c1ccc(OCCOc2ccccc2)cc1,inactive
6,CN(C)CCC(c1ccc(Cl)cc1)c1ccccn1 (stereo not given),inactive
7,CCCCCCCCCCCCCCCO,inactive
8,CCCCN(CCCC)CCCC,inactive
9,c1ccc2scnc2c1,inactive
10,O=c1[nH]c(=O)n([C@H]2CCCO2)cc1F,inactive
11,CC(C)(N)CO,inactive
12,CCC(O)OC(O)CC (stereo not given),inactive
13,Cc1cccnc1,inactive
14,O=C(O)c1ccc(C(=O)O)cc1,inactive
15,Cc1occc(=O)c1O,inactive
16,C#C[C@]1(O)CC[C@H]2[C@@H]3CCC4=CC(=O)CC[C@@H]4[C@H]3CC[C@@]21C,inactive
17,CSCCC=O,inactive
18,O=C(O)[C@H](O)[C@@H](O)[C@H](O)[C@H](O)CO,inactive
19,OCCOCCN1CCN(C2=Nc3ccccc3Sc3ccccc32)CC1,inactive
20,CC(=O)CC(=O)Nc1ccccc1,inactive
